Active and inactive are the calls of the source. How the calls were made is not given here.
target: Pantothenate synthetase (Mycobacterium tuberculosis (strain ATCC 25618 / H37Rv)) (UniProt P9WIL5); assay: Coupled enzyme confirmation of inhibitors against recombinant Mtb PanC (AID 375); conditions: coupled enzyme assay; at 10 µM, active compounds read high;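 further: 0% = full reaction with vehicle and 100% = no enzyme background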
Sequence (P9WIL5 whole entry, looked up): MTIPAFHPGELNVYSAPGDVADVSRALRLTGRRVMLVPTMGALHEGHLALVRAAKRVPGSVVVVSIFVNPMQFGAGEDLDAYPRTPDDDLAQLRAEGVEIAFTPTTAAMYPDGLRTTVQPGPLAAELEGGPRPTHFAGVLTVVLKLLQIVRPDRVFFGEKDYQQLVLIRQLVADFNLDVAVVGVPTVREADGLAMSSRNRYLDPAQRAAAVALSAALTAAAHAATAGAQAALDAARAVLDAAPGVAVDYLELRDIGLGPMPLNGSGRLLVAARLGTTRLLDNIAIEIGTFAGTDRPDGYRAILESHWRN

| SMILES | inhibition |
| --- | --- |
| O=C1c2ccccc2NC2CCCCCN12 (stereo not given) | 0% (inactive) |
| COc1ccc(C2(CN(C(C)=O)C(C)=O)CCCC2)cc1OC | 2% (inactive) |
| CN1CCN2c3ccccc3Cc3ccccc3C2C1 (stereo not given) | 0% (inactive) |
| COc1ccc(CCNC(=O)C2CCCN(c3nn4c(=O)cc(C)nc4s3)C2)cc1OC (stereo not given) | 0% (inactive) |
| CC(=O)NC(CCS(C)(=O)=O)C(=O)Nc1cc(C)on1 (stereo not given) | 0% (inactive) |
| COC(=O)c1ccccc1NC(=O)CSc1nnc(-c2ccncc2)o1 | 0% (inactive) |
| C1COC(NC(C2CC2)C2CC2)=N1 | 4% (inactive) |
| CN(C)C(=O)c1ccc(COc2ccccc2Br)o1 | 0% (inactive) |
| CC(=O)Nc1c(-c2ccc(F)cc2)nc2ccccn12 | 0% (inactive) |
| COc1ccccc1C1CC(c2ccc(C)cc2)Nc2ncnn21 (stereo not given) | 3% (inactive) |
| O=C1CCCC2=C1C(c1cccs1)n1nc(SCc3ccccc3F)nc1N2 (stereo not given) | 0% (inactive) |
| O=C(NCC1CCCO1)c1cccc(N2C(=O)C3C4C=CC(C4)C3C2=O)c1 (stereo not given) | 11% (inactive) |
| CC1CCCCN1CCNS(=O)(=O)c1ccc2c(c1)oc(=O)n2C (stereo not given) | 0% (inactive) |
| N#CC1=C(N)OC2=C(C(=O)CCC2)C1CCc1ccccc1 (stereo not given) | 1% (inactive) |
| NS(=O)(=O)c1cc2c(cc1C(F)(F)F)NCNS2(=O)=O | 2% (inactive) |
| CN1C2C=C3C(C#N)=C(N)C(C#N)(C#N)[C@@H](c4ccc(Cl)cc4)[C@@H]3C1CC2 (stereo not given in full) | 7% (inactive) |
| Cc1cc2c(c(=O)n1CCN(C)C)C(c1ccncc1)C(C#N)=C(N)O2 (stereo not given) | 0% (inactive) |
| CC(NC(=O)c1noc2c1CCCCC2)c1ccccc1 (stereo not given) | 0% (inactive) |
| CCOC(=O)c1[nH]c2ccc(C)cc2c1NC(=O)CN1CCCCC1 | 3% (inactive) |
| CCN1CCN(C(=O)C2CC(c3ccc(F)cc3)=NO2)CC1 (stereo not given) | 0% (inactive) |

| SMILES | inhibition |
| --- | --- |
| Cc1ccc(/C=c2\sc3nc(-c4ccccc4Br)nn3c2=O)o1 | 0% (inactive) |
| Cc1nnc(SCc2ccccc2F)n1NCc1cccs1 | 3% (inactive) |
| C[C@H](NC(=O)OC(C)(C)C)C(=O)NCC1CCC(C(=O)O)CC1 (stereo not given in full) | 0% (inactive) |
| Cc1cc(C(=O)N2CCN(C/C=C/c3ccccc3)CC2)no1 | 0% (inactive) |
| CCc1ccc(Nc2cc(=O)n(C3CCCCC3)c(=O)[nH]2)cc1 | 0% (inactive) |
| COC(=O)Nc1nc2ccc(C(=O)c3ccccc3)cc2[nH]1 | 1% (inactive) |
| CCCC(=O)N(c1ccc2oc(=O)sc2c1)S(=O)(=O)c1ccccc1 | 0% (inactive) |
| COc1cc(NC(=O)c2cc(-n3cnnc3)ccc2Cl)cc(OC)c1 | 2% (inactive) |
| O=C(CSc1nnc(-c2cccs2)o1)NCC1CN(Cc2ccccc2)CCO1 (stereo not given) | 0% (inactive) |
| Cc1cc(-c2ccccc2)nc2cc(C(N)=O)nn12 | 12% (inactive) |
| COC(=O)c1cccc(S(=O)(=O)N2CCC(C)CC2)c1 | 3% (inactive) |
| Cc1ccn2cc(CCNC(=O)CC(C)(C)C)nc2c1 | 0% (inactive) |
| Cn1c(=O)c2ncn(CC(=O)NCCOc3ccccc3)c2n(C)c1=O | 0% (inactive) |
| CC(C)Cc1ccc(C(C)C(=O)O)cc1 (stereo not given) | 0% (inactive) |
| O=C(c1ccco1)N1CCN(CC(=O)N(C2CCCCC2)C2CCS(=O)(=O)C2)CC1 (stereo not given) | 2% (inactive) |
| O=C(N1CCCCCC1)N1CCN(C(=O)N2CCOCC2)CC1 | 0% (inactive) |
| COC(=O)c1ccccc1OCC(=O)NC1CCCCC1 | 0% (inactive) |
| CC12CCC(C(=O)N3CCN(C(=O)C45CCC(C)(C(=O)O4)C5(C)C)CC3)(OC1=O)C2(C)C | 0% (inactive) |
| CCOc1cc(CN2CCN(C(=O)c3ccco3)CC2)ccc1OC | 9% (inactive) |
| CCc1[nH]nc2c1C(c1cccc(OC(=O)N3CCOCC3)c1)C(C#N)=C(N)O2 (stereo not given) | 1% (inactive) |

Reference: PubChem BioAssay
